Test [1] can be described thus: E. coli DRC41 culture turbidity changes, primary screen, E. coli filamentation inducer project, strain DRC41, OD650, 48 h (AID 1152).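 Also: E. coli MC1000 strain DRC41 lacking acrAB efflux pump and sulA.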 The settings on record: E. coli DRC41 (acrAB sulA), higher = more signal, called active from +8 up or from −8 down.
Test [2] in a line: small-molecule binders of probe aLefty1, primary screen, biochemical, small-molecule microarray, 635/667 nm fluorescence (AID 1153).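 Also: score merges spot fluorescence with signal-to-noise ratio from the scanned slide images.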 The settings on record: higher = more signal.
Test [3] can be described thus: PSAC antagonists in infected red cells, primary screen, cell-based, P. falciparum Indochina, OD700, 1 h (AID 1154). Conditions: P. falciparum Indochina infected RBC osmotic lysis, higher = more signal, called active from +8 up or from −8 down.
Test [4] can be described thus: PSAC antagonists in infected red cells, primary screen, cell-based, P. falciparum Indochina, OD700, 2 h (AID 1155).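 Also: lysis reports solute entry through the parasite surface anion channel PSAC; channel blockers reduce lysis of infected cells.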 The settings on record: P. falciparum Indochina infected erythrocytes, osmotic lysis OD700; higher = more signal, called active from +8 up or from −8 down.
Test [5] in a line: osmotic lysis modulators in infected erythrocytes, primary screen, PSAC antagonist project, cell-based, P. falciparum Indochina, OD700, 3 h (AID 1156). The settings on record: higher = more signal, called active from +8 up or from −8 down.
Test [6] can be described thus: PSAC antagonists in infected red cells, primary screen, cell-based, P. falciparum Indochina, OD700, 18 h (AID 1157). Conditions: P. falciparum Indochina infected erythrocytes, osmotic lysis OD700, 18 h; higher = more signal, called active from +8 up or from −8 down.
The nature of test [7]: modulators of S6 phosphorylation in cells, primary screen, cell-based, A549, cytoblot, luminescence, serum-stimulated (AID 1158).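 Also: serum-stimulated A549 lung adenocarcinoma cells; signal is phosphorylated S6 detected by cytoblot immunostaining with HRP secondary.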 Conditions: A549 phospho-S6 cytoblot, 5 h, higher = more signal.
Test [8] has as its target NADPH oxidase 2 (Homo sapiens) (UniProt P04839). As to the kind of experiment: NOX2-dependent H2O2 signal modulators, primary screen, NOX inhibitor project, cell-based, HEK293-NOX2, PMA-stimulated, Amplex Red fluorescence (AID 1159). Also: test concentration not given here. The settings on record: 45 min, higher = more signal, called active from +8 up or from −8 down.
Test [9] deals with NADPH oxidase 4 (Homo sapiens) (UniProt Q9NPH5). Nature of the test: NOX4-dependent H2O2 signal modulators, primary screen, NOX inhibitor project, cell-based, HEK293-NOX4, tetracycline-induced, Amplex Red fluorescence (AID 1160). Conditions: 45 min, higher = more signal, called active from +8 up or from −8 down.
Test [10] addresses NADPH oxidase 5 (Homo sapiens) (UniProt Q96PH1). Nature of the test: NOX5-dependent H2O2 signal modulators, primary screen, NOX inhibitor project, cell-based, HEK293-NOX5, Amplex Red fluorescence (AID 1161). Conditions: HEK293-NOX5, ionomycin, 45 min, higher = more signal.

SMILES strings stand for the structures. Calls of active or inactive are those of the source.

Chain of NADPH oxidase 5 (Homo sapiens) (Q96PH1 whole entry, looked up): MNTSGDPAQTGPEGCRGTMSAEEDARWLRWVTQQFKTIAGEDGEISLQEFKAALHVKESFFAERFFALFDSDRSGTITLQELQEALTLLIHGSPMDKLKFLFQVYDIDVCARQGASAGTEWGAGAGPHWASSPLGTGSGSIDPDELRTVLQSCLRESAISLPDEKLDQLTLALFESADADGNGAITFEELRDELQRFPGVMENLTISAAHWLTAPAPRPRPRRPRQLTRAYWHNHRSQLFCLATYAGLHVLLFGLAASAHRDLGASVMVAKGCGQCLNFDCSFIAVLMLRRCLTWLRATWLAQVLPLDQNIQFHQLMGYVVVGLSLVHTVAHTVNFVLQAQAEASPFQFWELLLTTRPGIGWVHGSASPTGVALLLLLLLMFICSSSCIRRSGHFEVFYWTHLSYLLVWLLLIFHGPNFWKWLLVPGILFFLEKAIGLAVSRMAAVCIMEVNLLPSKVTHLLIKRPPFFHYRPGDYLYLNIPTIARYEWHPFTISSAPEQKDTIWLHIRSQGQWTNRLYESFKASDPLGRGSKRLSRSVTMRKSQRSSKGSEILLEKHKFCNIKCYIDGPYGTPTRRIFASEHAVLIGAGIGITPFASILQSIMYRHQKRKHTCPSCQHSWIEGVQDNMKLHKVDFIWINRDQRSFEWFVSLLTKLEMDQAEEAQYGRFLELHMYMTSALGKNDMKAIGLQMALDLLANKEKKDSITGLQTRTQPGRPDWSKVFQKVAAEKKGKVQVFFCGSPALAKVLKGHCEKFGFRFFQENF
Chain of NADPH oxidase 2 (Homo sapiens) (P04839 whole entry, looked up): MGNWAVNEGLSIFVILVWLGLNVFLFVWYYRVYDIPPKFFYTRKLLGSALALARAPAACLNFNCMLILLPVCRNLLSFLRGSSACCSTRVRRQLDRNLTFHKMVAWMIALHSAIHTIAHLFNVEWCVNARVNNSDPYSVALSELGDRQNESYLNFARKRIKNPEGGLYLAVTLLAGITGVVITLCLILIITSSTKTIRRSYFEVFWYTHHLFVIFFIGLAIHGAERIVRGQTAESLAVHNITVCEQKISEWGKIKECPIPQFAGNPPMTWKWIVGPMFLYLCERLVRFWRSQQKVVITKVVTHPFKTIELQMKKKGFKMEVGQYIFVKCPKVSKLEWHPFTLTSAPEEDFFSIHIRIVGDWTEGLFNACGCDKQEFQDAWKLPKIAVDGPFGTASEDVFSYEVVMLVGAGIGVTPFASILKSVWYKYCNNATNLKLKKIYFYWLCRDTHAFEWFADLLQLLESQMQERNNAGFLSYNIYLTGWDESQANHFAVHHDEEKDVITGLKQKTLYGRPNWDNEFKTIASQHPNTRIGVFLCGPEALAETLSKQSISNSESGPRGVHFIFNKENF
Chain of NADPH oxidase 4 (Homo sapiens) (Q9NPH5 whole entry, looked up): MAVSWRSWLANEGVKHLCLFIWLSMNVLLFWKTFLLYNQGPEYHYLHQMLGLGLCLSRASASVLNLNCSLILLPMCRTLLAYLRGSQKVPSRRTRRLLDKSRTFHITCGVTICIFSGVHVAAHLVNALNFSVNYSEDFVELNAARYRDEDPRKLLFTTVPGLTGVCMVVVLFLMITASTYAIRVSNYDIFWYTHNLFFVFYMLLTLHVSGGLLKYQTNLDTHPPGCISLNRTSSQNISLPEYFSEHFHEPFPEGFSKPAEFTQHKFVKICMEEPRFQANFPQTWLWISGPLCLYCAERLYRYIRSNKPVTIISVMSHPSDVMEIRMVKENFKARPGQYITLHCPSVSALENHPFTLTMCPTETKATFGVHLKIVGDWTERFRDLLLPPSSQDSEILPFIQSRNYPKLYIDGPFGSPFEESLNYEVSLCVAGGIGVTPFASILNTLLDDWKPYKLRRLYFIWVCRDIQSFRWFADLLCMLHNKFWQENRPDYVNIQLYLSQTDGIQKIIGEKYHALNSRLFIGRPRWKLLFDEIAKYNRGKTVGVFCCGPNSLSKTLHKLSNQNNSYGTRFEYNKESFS

Take `CCCCN1CC=CC23O[C@@H]4C=CCOC(=O)[C@@H]4[C@H]2C(=O)N(CCCO)[C@@H]3C1=O` (stereo not given in full): the z-score in test [1] is 0.915 (inactive); in test [3], -0.062 (inactive); in test [4] it was -0.921 (inactive); in test [5], 0.836 (inactive); in test [6] it was -1.43 (inactive); in test [7], 0.385. Moreover, the values for the z-score in [8], in test [9] and in test [10] were 0.05 (inactive), -0.101 (inactive) and -0.234, respectively. In addition, the composite z-score in test [2] is -0.0075.

Consider `COCCOC(=O)N1C(=O)[C@@]2(c3cc(C#CCC(C(=O)OC)C(=O)OC)ccc31)[C@H](c1ccc(OCCO)cc1)N1[C@H](c3ccccc3)[C@H](c3ccccc3)OC(=O)[C@H]1[C@@H]2C(=O)N1CCN(c2ncccn2)CC1`, for which the z-score in test [1] was 1.89 (inactive); in test [3], 6.55 (inactive); in [4], 1.35 (inactive); in test [5] it was 0.14 (inactive); in [6] it was -0.0311 (inactive); in [7], 1.72. The z-score in test [8] was -0.105 (inactive); in [9] it was -1.13 (inactive); in [10], -4.4. The composite z-score in test [2] was 0.297.

Turning to `COc1ccc(CCNC(=O)[C@@]2(Sc3ccc(C)cc3)CC(=O)N(Cc3cc(C(F)(F)F)cc(C(F)(F)F)c3)[C@@H]2c2ccc(CO)cc2I)cc1`, the z-score in test [1] is 0.0818 (inactive); in test [3] it was 10.5 (active); in test [4], 1.25 (inactive); in [5], -0.459 (inactive); in test [6], 0.132 (inactive); in test [7], 0.179. For the same compound, the results for the z-score in test [8], in [9] and in test [10] were 1.15 (inactive), -1.07 (inactive) and 0.562, respectively. Also, the composite z-score in test [2] stood at 0.0509.

In the case of `COc1cc2c(cc1OC)CN(C(=O)[C@H]1[C@@H]3C(=O)O[C@@H](c4ccccc4)[C@@H](c4ccccc4)N3[C@@H](c3ccc(OCCO)cc3)[C@]13C(=O)Nc1ccc(C#CC4(O)CCCCCC4)cc13)CC2`, the z-score in test [1] was 1.9 (inactive); in test [3], 3.15 (inactive); in [4] it was 2.15 (inactive); in test [5], 1.08 (inactive); in test [6], 1.35 (inactive); in [7] it was 0.108. For the same compound, the z-score in test [8] was 1.32 (inactive); in test [9], 0.882 (inactive); in test [10], 1.28. For the same compound, the composite z-score in [2] stood at 1.51.

Take `CCN(CC)c1ccc(N2CC=CC34O[C@@H]5/C=C\CCC(C)OC(=O)C5[C@H]3C(=O)N(CCO)[C@@H]4C2=O)cc1` (stereo not given in full): the z-score in test [1] was -0.244 (inactive); in test [3], 3.17 (inactive); in test [4], 0.615 (inactive); in test [5], 0.411 (inactive); in test [6], 0.162 (inactive); in test [7] it was -0.369. For the same compound, the z-score in test [8] is -0.361 (inactive); in [9], 0.785 (inactive); in test [10], 1.36. This compound also yielded a composite z-score in [2] of 0.33.

`COc1ccc([Si](C)(C)[C@@H]2[C@@H](CCO)O[C@]3(C(=O)N(Cc4cccc(N5C(=O)c6ccccc6Oc6ccccc65)c4)c4ccccc43)[C@H]2C)cc1`: the z-score is 0.705 (inactive) in test [1]; 2.72 (inactive) in test [3]; 3.13 (inactive) in [4]; 0.207 (inactive) in [5]; 1.77 (inactive) in test [6]; 0.243 in [7]. In addition, the z-score in test [8] was 0.423 (inactive); in test [9] it was 0.543 (inactive); in test [10] it was 1.98. The composite z-score in test [2] was 0.0355.

As for `Cc1ccc(S[C@]2(C(=O)NCCN3CCOCC3)CC(=O)N(Cc3ccccc3C(F)(F)F)[C@@H]2c2ccc(CO)cc2I)cc1`, the z-score in test [1] was 0.0143 (inactive); in test [3] it was 4.93 (inactive); in [4] it was 0.636 (inactive); in [5], 2.03 (inactive); in [6] it was 0.278 (inactive); in test [7] it was 0.155. For the same compound, the z-score in test [8] is 2.82 (inactive); in test [9] it was -0.659 (inactive); in test [10], 1.61. For the same compound, the composite z-score in test [2] stood at 0.114.

Turning to `C[C@H]1C2=C3C(CC[C@H]4C(OCc5ccc(F)cc5C(F)(F)F)OC[C@](C)([C@@H]34)N(C(=O)OC(C)(C)C)C2)C2COC(=O)OCC21` (stereo not given in full), the z-score in [1] was -2.42 (inactive); in [3] it was 2.68 (inactive); in test [4], 0.368 (inactive); in [5] it was 1.19 (inactive); in test [6], 1.11 (inactive); in test [7], -0.139. Also, the z-score in test [8] was -0.0545 (inactive); in [9], -2.17 (inactive); in [10] it was -1.09. This compound had a composite z-score in test [2] of 0.739.

With `CN(C)CCCCNC(=O)[C@H]1C[C@H]2C(=O)N3CCC[C@H]3C(=O)N2[C@H]1c1ccc(O)cc1`, the z-score in test [1] is 1.67 (inactive); in [3], 0.148 (inactive); in [4], -1.79 (inactive); in test [5], 1.55 (inactive); in [6] it was -2.18 (inactive); in test [7], 0.752. The results for the z-score in [8], in test [9] and in test [10] were -0.714 (inactive), -0.561 (inactive) and -3.16, respectively. In addition, the composite z-score in test [2] was -0.926.

On to `COc1cc(OC)c(C(O)C2C=CC3C(=O)N(c4ccccc4)C(=O)C3N2Nc2ccc(C#N)cc2)cc1Br` (stereo not given), for which the z-score in [1] is -0.652 (inactive); in [3], 25 (active); in test [4], 11.4 (active); in test [5], 1.39 (inactive); in test [6], 1.76 (inactive); in test [7], -0.962. Moreover, the z-score in test [8] is -1.41 (inactive); in [9], -5.35 (inactive); in test [10] it was -2.08. In addition, the composite z-score in test [2] was 0.843.

For the compound `COC(=O)C[C@H]1O[C@]2(C(=O)N(C)c3ccccc32)[C@@H](C)[C@@H]1[Si](C)(C)c1ccc(C)cc1`, the z-score in test [1] is 1.6 (inactive); in test [3], 2.58 (inactive); in [4], 0.894 (inactive); in test [5], 0.0094 (inactive); in [6], 0.426 (inactive); in test [7], 0.559. The z-score in test [8] was 0.626 (inactive); in [9], 0.00059 (inactive); in test [10], -1.59. The same compound came in with a composite z-score in [2] of -0.0789.

Regarding `CN1C(=O)C2C=CC(C(O)Cc3ccccc3)N(N(c3ccccc3)c3ccccc3)C2C1=O` (stereo not given), the z-score is -1.29 (inactive) in test [1]; 1.15 (inactive) in [3]; 1.09 (inactive) in test [4]; 0.449 (inactive) in test [5]; 0.679 (inactive) in test [6]; -1.07 in test [7]. In addition, the z-score in test [8] is -0.0622 (inactive); in [9], -0.198 (inactive); in [10], 0.158. The composite z-score in test [2] was determined as 0.137.

Turning to `C=CC[C@]12N=C(c3ccc(OCCCO)cc3)O[C@H]1c1ccccc1N(C)C2=O`, the z-score is -0.0028 (inactive) in test [1]; 31.9 (active) in [3]; 31.8 (active) in [4]; 4.16 (inactive) in test [5]; 3.07 (inactive) in test [6]; 0.289 in test [7]. Besides, the z-score was -2.49 (inactive) in test [8], -0.582 (inactive) in test [9] and -1.8 in test [10]. This compound displayed a composite z-score in test [2] of 1.11.

Values taken from PubChem BioAssay.
